Sampled rows, rich in hits. Any-hit rate of the full collection: about 18%.
CtBP-E1A blk: inhibitors of CtBP/E1A interaction | AID 651724 | AlphaScreen GST-E1A/His-CtBP binding, 1536-well; stronger effect = lower value | activity change, % (no concentration beside the values) | 340,000 compounds, 0.49% hits; in the data active = activity change below about -65%; inconclusive = mostly about -30% to -63%
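In 5 uL wells, 23 nL compound meets equimolar GST-E1A and His-CtBP (5X stock 125 nM each) for 2 h, 37 °C. Beads (5X, 50 ug/mL) then 1 h, 37 °C, dark.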
TDP1 inh: blocks human tyrosyl-DNA phosphodiesterase 1. Potency, µM (top dose mostly 130 µM), actives largely listed as inhibitors. recombinant TDP1, AlphaScreen DNA substrate cleavage. 350,000 compounds, 0.28% hits. Q9NUW8. AID 485290; note: nearly all actives have a fitted effect of over 40% in size
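E. coli-derived human Tdp1, 1 nM final. Cpd preinc 15 min RT; substrate 15 nM final, 5 min RT; AS bead mix 10 ug/ml final, 10 min RT. Signal loss = tyrosine-FITC cleavage. No-enzyme wells = max signal.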
DT40 TDP1 CPT: growth inhibition of DT40 Tdp1-/-;hTDP1 cells with camptothecin (screen for TDP1 inhibitors); chicken DT40 Tdp1-/-;hTDP1 cells + 20 nM CPT, ATP luminescence, 48 h; 420,000 compounds, 12% hits; Potency, µM (doses to about 46.2 µM), most hits filed as inhibitors; note: nearly all actives have a fitted effect of over 55% in size
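Chicken DT40 Tdp1-/- cells complemented with human TDP1, 400 cells/well, exposed to compounds plus 20 nM camptothecin for at least 48 h at 37 C; viability read as ATP content by CellTiter-Glo luminescence.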
TDP1 cell noCPT: qHTS for Inhibitors of human tyrosyl-DNA phosphodiesterase 1 (TDP1): qHTS in cells in absence of CPT; DT40 Tdp1-/- hTDP1 cells, no CPT, ATP luminescence, 48 h; Potency, µM (highest dose often 46.2 µM), actives largely listed as inhibitors; 420,000 compounds, 15% hits; note: nearly all actives have a fitted effect of over 55% in size
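Growth kinetics read by CellTiter-Glo luminescence after ≥48 hr at 37 °C. Cells: DT40 Tdp1-/- stably carrying human TDP1, 400 per well, compound exposure in the absence of CPT (DMSO vehicle).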
IL-1B inflam inh: blocks inflammasome-driven IL-1 beta release. AID 743279. 360,000 compounds, 4.7% hits. THP-1 LPS/ATP IL-1B secretion, AlphaLISA, 16 h; stronger effect = lower value. activity change, % at 57.5 µM; in the data active = activity change below about -50%; inconclusive = mostly about -30% to -49%
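THP-1 cells pretreated 1 hr with compounds (up to 57.5 uM final), then stimulated with LPS (250 ng/mL final) plus ATP (1.25 mM final); secreted IL-1B measured by AlphaLISA after 16 hr, decreased signal indicating inhibition.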
Six1-Eya2 blk: inhibitors of human Six1/Eya2 interaction; 360,000 compounds, 0.56% hits; Q15475+O00167; AlphaScreen GST-Six1/His-Eya2 binding, biochemical; stronger effect = lower value; activity change, % (concentration not given with the values); AID 651725; in the data active = activity change below about -65%; inconclusive = mostly about -30% to -63%
Target sequence (O00167 whole entry, looked up): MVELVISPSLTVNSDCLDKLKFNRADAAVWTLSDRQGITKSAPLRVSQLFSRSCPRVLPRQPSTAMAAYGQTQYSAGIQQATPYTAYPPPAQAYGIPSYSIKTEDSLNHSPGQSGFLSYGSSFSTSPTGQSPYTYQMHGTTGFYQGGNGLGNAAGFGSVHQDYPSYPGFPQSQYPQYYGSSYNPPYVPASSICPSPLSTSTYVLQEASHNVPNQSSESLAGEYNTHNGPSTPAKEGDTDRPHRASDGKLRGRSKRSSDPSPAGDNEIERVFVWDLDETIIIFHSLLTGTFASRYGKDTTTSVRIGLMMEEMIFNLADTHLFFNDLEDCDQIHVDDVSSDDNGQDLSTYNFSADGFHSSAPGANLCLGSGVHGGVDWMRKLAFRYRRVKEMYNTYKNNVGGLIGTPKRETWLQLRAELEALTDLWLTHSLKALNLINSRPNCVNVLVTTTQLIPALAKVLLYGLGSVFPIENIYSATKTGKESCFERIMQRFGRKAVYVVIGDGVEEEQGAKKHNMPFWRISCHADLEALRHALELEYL
Target sequence (Q15475 whole entry, looked up): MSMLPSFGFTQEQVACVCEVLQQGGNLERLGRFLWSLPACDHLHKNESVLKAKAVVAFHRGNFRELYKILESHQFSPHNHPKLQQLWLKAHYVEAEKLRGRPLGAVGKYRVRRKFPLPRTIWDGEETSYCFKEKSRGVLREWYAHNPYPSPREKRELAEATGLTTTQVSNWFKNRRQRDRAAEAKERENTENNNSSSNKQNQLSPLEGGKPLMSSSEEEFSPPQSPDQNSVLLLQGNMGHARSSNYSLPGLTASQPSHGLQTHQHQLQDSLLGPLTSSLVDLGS
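Homogeneous AlphaScreen proximity assay pairing GST-Six1 with His-tagged Eya2 (added as 5X mix: 250 nM and 500 nM) in 50 mM Tris pH 8.0, 300 mM NaCl, 1 mM TCEP. Glutathione donor and nickel acceptor beads; 1 h, 37 °C, dark.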
A number is an active result; - = inactive; ? = inconclusive; . = no result shown; [ ] = remark or other dose. Unless noted, calls come from the whole dose curve; as a rule, active = well fitted curve in the direction sought with a large enough effect; inconclusive = small, poorly fitted or top-dose-only effect, or another doubt; inactive = no such curve, though single readings can be large; an effect the other way counts as inactive or inconclusive.

SMILES	CtBP-E1A blk	TDP1 inh	DT40 TDP1 CPT	TDP1 cell noCPT	IL-1B inflam inh	Six1-Eya2 blk
COc1ccc([N+](=O)[O-])cc1/C=N/NC(=O)CNC(=O)c1cccc(F)c1	-69.8	-	-	?	-	?
CCOC(=O)N1CCC(NC(=S)Nc2ccc3nc(N4CCN(C)CC4)cc(C)c3c2)CC1	-	-	-	?	-100	-
O=C(NCc1ccncc1)C(=O)Nc1nc(C23CC4CC(CC(C4)C2)C3)cs1	-	-	21µM	21µM	-	-
O=C1CN(C(=O)COC(=O)c2ccc([N+](=O)[O-])o2)c2ccccc2N1	-	-	-	-	-	-
CCOC(=O)C1=C(C)N=C(SC)N(C)C1c1ccccc1 (configuration not stated)	-	-	-	-	-	-
O=C(NCCCN1CCOCC1)c1cc2c([nH]c3ccccc32)c(-c2cccc(Br)c2)n1	-	.	8.2µM	8.2µM	-73	-
COc1cc2c(cc1NC(=O)c1cc(-c3ccccn3)nc3ccccc13)oc1ccccc12	-	-	21µM	21µM	-	-
NC(=O)N/N=C/c1ccc(-c2ccc([N+](=O)[O-])cc2)o1	.	-	-	?	-	-
CC(Sc1nnc(-c2ccccc2)c(-c2ccccc2)n1)C(=O)NCC1CCCO1 (configuration not stated)	-	-	?	23.1µM	-	-
CC(=O)N1CCCC1c1nc2ccccc2n1Cc1ccccc1 (configuration not stated)	.	-	-	-	.	.
COC(=O)c1ccc([C@@H]2Nc3c(cccc3C(F)(F)F)[C@@H]3C=CC[C@@H]32)cc1	.	.	-	?	.	.
NS(=O)(=O)c1ccc(NC(=O)Nc2ccc(S(N)(=O)=O)cc2)cc1	-	.	-	-	-	-
COc1ccc(-c2cc(C(=O)NCCc3ccc(S(N)(=O)=O)cc3)c3ccccc3n2)cc1	-	-	-	?	-	-
O=C1[C@H]2CCCC[C@H]2C(=O)N1CCCCN1CCN(c2nsc3ccccc23)CC1	-	-	21.1µM	13µM	-65.0	-
CCC(C)NC(=O)c1ccc2c(Cl)c3c(nc2c1)CCC3 (configuration not stated)	-	-	-	-	?	-
CCOC(=O)C1CCN(c2cc3c(cc2NC(=O)c2ccc(Cl)cc2)n(C)c(=O)n3C)CC1	.	-[12.3 µM]	8.2µM	2.59µM	.	.
CCCCNC(=O)C1C(c2ccc(OC)cc2)=Nc2ccccc2N1C(=O)c1ccc2ncccc2c1 (configuration not stated)	-	.	?	?	-	-
Cc1ccc2nc(N(CCN(C)C)C(=O)c3ccc4c(c3)OCCO4)sc2c1	-	-	-	-	-	-
COc1ccc(N2C(=O)NC3CC2(C)Oc2ccc(Cl)cc23)cc1OC (configuration not stated)	-	-	23.1µM	?	-	-
Cc1ccc(C)n1-c1nnc(N2CCCC(C(=O)Nc3ccccc3Br)C2)s1 (configuration not stated)	.	-	?	?	.	.
COc1ccc(CCN(C)C(=O)c2cc(-c3ccccc3)nc3ccccc23)cc1OC	-	-	?	23.1µM	-	-
COc1ccc(N2CCN(C(=O)C3(S(=O)(=O)c4ccc(C)cc4)CC3)CC2)cc1	-	.	?	-	-	-
CC(O)c1nc2ccccc2n1CCCCOc1ccccc1 (configuration not stated)	-	-	-	14.6µM	-	-
Cc1ccc(NC(=O)Cn2c(O)c(N=NS(=O)(=O)c3ccc(C)cc3)c3ccccc32)cc1	-	-	?	14.6µM	-	-
COc1ccc(NC(=O)N(CCc2ccccc2)Cc2cc3c(C)cc(C)cc3[nH]c2=O)cc1	-	-	?	?	-	-
SMILES	CtBP-E1A blk	TDP1 inh	DT40 TDP1 CPT	TDP1 cell noCPT	IL-1B inflam inh	Six1-Eya2 blk
CCSc1nnc(-c2cccc(S(=O)(=O)N(C)C)c2)n1-c1cc(OC)ccc1OC	-	-	14µM	?	-	-
CCN1C(=O)N[C@@H](c2ccco2)C(C(C)=O)=C1C	-	-[21 µM]	-	-	-	-
CC(=O)OC[C@@H]1CN(Cc2ccccc2)C[C@H](n2cnc3c(Nc4ccccc4)ncnc32)O1	-	.	?	?	-	-
CCc1ccccc1NC(=O)c1nnn(Cc2ccc(Cl)cc2)c1N	.	-	?	13µM	.	.
Cc1ccc2oc(=O)c(/C=C(\O)c3ccccc3)nc2c1	-	-	-	-	-	-
CCC(C)Nc1nc2c(c(=O)n(C)c(=O)n2C)n1Cc1ccc(Cl)cc1 (configuration not stated)	-	.	13µM	23µM	-	-
